{"source": "PubChem BioAssay (EPA / NIEHS)", "note": "Calls of active or inactive are those of the source. Rule for the calls: active = hit-call score of the fitted dose curve at least 0.9, where 1 is the maximum; inactive = score below 0.9.", "data": [{"target": "Cellular tumor antigen p53 (Homo sapiens) (UniProt P04637)", "sequence (P04637 whole entry, looked up, the tested form may be a part)": "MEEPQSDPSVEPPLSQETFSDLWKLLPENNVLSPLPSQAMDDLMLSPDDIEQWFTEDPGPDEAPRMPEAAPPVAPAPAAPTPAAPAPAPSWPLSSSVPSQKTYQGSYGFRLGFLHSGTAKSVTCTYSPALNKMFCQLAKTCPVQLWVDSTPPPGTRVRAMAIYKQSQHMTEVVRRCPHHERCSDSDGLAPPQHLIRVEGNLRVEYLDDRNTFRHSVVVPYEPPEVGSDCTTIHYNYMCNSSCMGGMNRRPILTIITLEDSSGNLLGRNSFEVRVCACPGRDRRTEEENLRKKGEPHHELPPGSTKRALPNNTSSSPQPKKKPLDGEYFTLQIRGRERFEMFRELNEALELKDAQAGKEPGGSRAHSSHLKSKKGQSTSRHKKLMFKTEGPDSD", "experiment": "ATG_p53_CIS: Attagene CIS-FACTORIAL HepG2 Assay for human p53 Transcription Factor (AID 2282994)", "settings": "HepG2 p53 cis-element reporter, Attagene mRNA; actives raise or lower the signal", "summary_of_the_method": "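In HepG2 cells, reporter transcription units under cis-regulatory promoters were transiently introduced. Following 24 h treatment, RNA was processed to labelled, digested cDNA fragments read by capillary electrophoresis; fitting was bidirectional versus DMSO.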", "values": [{"smiles": "CCOCN(C(=O)CS(=O)(=O)O)c1c(C)cccc1CC", "outcome": "inactive"}, {"smiles": "F[Si-2](F)(F)(F)(F)F", "outcome": "inactive"}, {"smiles": "CNS(=O)(=O)C(F)(F)C(F)(F)C(F)(F)C(F)(F)C(F)(F)C(F)(F)C(F)(F)C(F)(F)F", "outcome": "inactive"}, {"smiles": "COc1ccccc1C=O", "outcome": "inactive"}, {"smiles": "CSc1ccc(Cl)cc1", "outcome": "inactive"}, {"smiles": "CCOC(OCC)OCC", "outcome": "inactive"}, {"smiles": "Cc1ccc(O)c(-n2nc3ccccc3n2)c1", "outcome": "inactive"}, {"smiles": "CC(C)Nc1ccc(NC(C)C)c2c1C(=O)c1ccccc1C2=O", "outcome": "inactive"}, {"smiles": "CC1=CCC2C(=O)OC(=O)C2C1", "note": "(stereo not given)", "outcome": "inactive"}, {"smiles": "C#CC(O)CCC", "note": "(stereo not given)", "outcome": "inactive"}, {"smiles": "OC(O)C(F)(F)C(F)(F)F", "AC50": "121 µM (active)"}, {"smiles": "OCCCc1cccnc1", "outcome": "inactive"}, {"smiles": "CC(C)CCCC(C)CCO", "note": "(stereo not given)", "outcome": "inactive"}, {"smiles": "CCC/C=C/CO", "outcome": "inactive"}, {"smiles": "CC(C)OC=O", "outcome": "inactive"}, {"smiles": "CC1=CCC(=O)O1", "outcome": "inactive"}, {"smiles": "CCc1cccc(C)c1N(C(=O)C(=O)O)C(C)COC", "note": "(stereo not given)", "outcome": "inactive"}, {"smiles": "C[C@]12CC[C@H]3C(=CCc4cc(O)ccc43)[C@@H]1CCC2=O", "outcome": "inactive"}, {"smiles": "CC(C)OC(=O)COc1ccc(Cl)cc1Cl", "outcome": "inactive"}, {"smiles": "O=C(O)CCC(F)(F)C(F)(F)C(F)(F)C(F)(F)C(F)(F)C(F)(F)C(F)(F)F", "AC50": "204 µM (active)"}, {"smiles": "CC1=CC2C3C=CC(C3)C2C1C", "note": "(stereo not given)", "AC50": "80.4 µM (active)"}, {"smiles": "O=C(Cl)C(F)(F)C(F)(F)C(F)(F)C(F)(F)C(F)(F)C(F)(F)F", "outcome": "inactive"}, {"smiles": "Nc1c(Br)cc([N+](=O)[O-])cc1Br", "outcome": "inactive"}, {"smiles": "Nc1cc([N+](=O)[O-])cc(Cl)c1O", "outcome": "inactive"}, {"smiles": "c1ccc(C[P+](c2ccccc2)(c2ccccc2)c2ccccc2)cc1", "outcome": "inactive"}, {"smiles": "O=C1C=CC(=O)N1c1ccc(Cc2ccc(N3C(=O)C=CC3=O)cc2)cc1", "outcome": "inactive"}, {"smiles": "CC(C)(C)C(=O)C1C(=O)c2ccccc2C1=O", "outcome": "inactive"}, {"smiles": "NC(=O)C(F)(F)C(F)(F)C(F)(F)C(F)(F)C(F)(F)C(F)(F)C(F)(F)F", "outcome": "inactive"}, {"smiles": "C=CC(=O)OCC(F)(F)C(F)(F)C(F)(F)COC(=O)C=C", "AC50": "78.8 µM (active)"}, {"smiles": "OCCCC(F)(F)C(F)(F)C(F)(F)C(F)(F)C(F)(F)C(F)(F)C(F)(F)C(F)(F)F", "AC50": "30.7 µM (active)"}, {"smiles": "CCCCCCCCCc1ccc(OCCO)cc1", "outcome": "inactive"}, {"smiles": "CCCCCCCCCCCC(=O)Cl", "outcome": "inactive"}, {"smiles": "COC(=O)c1ccc(C=O)cc1", "outcome": "inactive"}, {"smiles": "Cc1ccc(O)cn1", "outcome": "inactive"}, {"smiles": "Cc1cc(O)c(C(C)(C)C)cc1C(C)(C)C", "outcome": "inactive"}]}]}
